This passage reports Potency results from PubChem BioAssay (Tox21).

Records with an inconclusive call do not appear. Entries that show only a call come without a potency. Calls of active or inactive are those of the source. Calls come from the whole dose curve; as a rule, active = well fitted curve in the direction sought with a large enough effect in the repeat runs; inconclusive = weak or mixed curves; inactive = no such curve, though single readings can be large; an effect the other way counts as inactive or inconclusive.
Note: nearly all actives have a fitted effect of over 40% in size.

In the first assay the target is Nuclear receptor subfamily 1 group I member 2 (Homo sapiens) (UniProt O75469). As to the kind of experiment: CYP3A4 induction through human pregnane X receptor (PXR) by small molecules, qHTS assay (AID 1346984). The settings on record: DPX-2 HepG2 PXR, CYP3A4-luciferin luminescence, 24 h; series mostly up to 46.1 µM. Put shortly:
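Steps: seed DPX-2 cells, 5 hr at 37C; pin-transfer compounds; 24 hr at 37C; add Luciferin-IPA (3uM final), 3 hr at 37C; add One-Glo, 30 min RT; read luminescence.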
Consider `C[C@]12CC[C@@H]3c4ccc(OC(=O)N(CCCl)CCCl)cc4CC[C@H]3[C@@H]1CC[C@@H]2O`, for which the Potency entry is “inactive”.
On the same count and under the same terms, under `CCCCCCCCCCCCCCCC[n+]1ccccc1` stands “inactive”; under `Cc1c(Cl)c(=O)oc2cc(OP(=O)(OCCCl)OCCCl)ccc12`, “inactive”.

Another assay shares this target. Kind of assay: Human pregnane X receptor (PXR) activation by small molecules, qHTS assay (AID 1346985). The note with it: DPX-2 HepG2 CYP3A4-luciferase, 24 h; series mostly up to 38.3 µM. In a few lines:
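DPX-2 cells (HepG2 co-transfected with a PXR response element and a CYP3A4-promoter luciferase construct) were seeded at 2,000 per well, rested 5 hr at 37C, then exposed to DMSO-dissolved compounds for 24 hr. Activation was read as luciferase luminescence.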
(Quantitative high-throughput screening tests each substance at several concentrations.)
With `C[C@]12CC[C@@H]3c4ccc(OC(=O)N(CCCl)CCCl)cc4CC[C@H]3[C@@H]1CC[C@@H]2O`, the Potency entry was “inactive”.
Still for that read-out and setting: in the case of `CCCCCCCCCCCCCCCC[n+]1ccccc1` it was “inactive”; in that of `C[C@H]1O[C@@H](O[C@H]2[C@@H](O)C[C@H](O[C@H]3[C@@H](O)C[C@H](O[C@H]4CC[C@@]5(C)[C@H](CC[C@@H]6[C@@H]5CC[C@]5(C)[C@@H](C7=CC(=O)OC7)CC[C@]65O)C4)O[C@@H]3C)O[C@@H]2C)C[C@H](O)[C@@H]1O`, “inactive”.
